# Test results from PubChem BioAssay AID488907 (Broad Institute, 2010).
# Potency and affinity values are given separately. Results filed as inconclusive are left out. Calls of active or inactive are those of the source.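 The calls were made as follows: active = fluorescence drops from fewer live microbes, with half-maximal dose at most ten times the top valid tested dose; inconclusive = flat curve with 30 to 70% inhibition, or poor fit; inactive = the rest, including signal rises.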
# Assay: reversal of fluconazole resistance in C. albicans, dose response, CaCi-2 strain, Alamar Blue, dry powder, set 3 (AID 488907)
# Conditions: C. albicans CaCi-2 (fluconazole-resistant clinical isolate) + fluconazole, 48 h; series mostly up to 6 µM; activity change, negative = inhibition: at the top concentration
row,SMILES,"activity change, negative = inhibition"
1,O=C(c1ccc(Cl)cc1)N1CCN(c2cnccn2)CC1,-15.4% (inactive)
2,O=C(c1ccc(Cl)cc1)N1CCN(c2cccc(C(F)(F)F)n2)CC1,83.2% (inactive)
3,Cc1cccc(N2CCN(C(=O)c3ccc(Cl)cc3)CC2)n1,-6.9% (inactive)
